NCOA2 inhibitor – inhibition of GAL4-SRC2 driven luciferase reporter, primary screen, SRC2 inhibitor project, cell-based, luminescence | 370,000 tested, 0.17% active | AID 651957, 2012 | HEK293 GAL4-SRC2 luciferase reporter | inhibition, % at 9 µM | Nuclear receptor coactivator 2 (Homo sapiens), Q15596;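 active means inhibition above the mean inhibition of all tested compounds plus 3 SD, set per campaign, cut at about 52% in these data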
Gli-Sufu antag – Gli-Sufu pathway antagonists, primary screen, luciferase luminescence, Sufu-KO-LIGHT cells, uHTS; Sufu-KO-LIGHT fibroblasts, Gli luciferase reporter luminescence; inhibition, % at 5 µM; 340,000 tested, 0.74% active; AID 588413, 2011;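 active means inhibition above about 55%, limit read from the data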
NCOA1 inh – SRC1 coactivator transcriptional activity inhibitors, primary screen, cell-based, luminescence; HEK293 GAL4-SRC1 luciferase reporter; inhibition, % at 3.6 µM; 360,000 tested, 0.12% active; AID 588354, 2011;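 active means inhibition above the campaign mean plus 3 SD, with each screening campaign given its own cutoff, cut at about 60% in these data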
NR5A2 inv ag – LRH-1 (NR5A2) inverse agonists, primary screen, cell-based, luminescence, HEK293T, StAR-luciferase reporter; Nuclear receptor subfamily 5 group A member 2 (Homo sapiens), O00482; LRH-1 transfected, 24 h; inhibition, % at 3.6 µM; 360,000 tested, 0.13% active;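 active means inhibition above the mean inhibition of all tested compounds plus 3 SD, cut at about 73% in these data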
Target sequence (O00482 whole entry, looked up): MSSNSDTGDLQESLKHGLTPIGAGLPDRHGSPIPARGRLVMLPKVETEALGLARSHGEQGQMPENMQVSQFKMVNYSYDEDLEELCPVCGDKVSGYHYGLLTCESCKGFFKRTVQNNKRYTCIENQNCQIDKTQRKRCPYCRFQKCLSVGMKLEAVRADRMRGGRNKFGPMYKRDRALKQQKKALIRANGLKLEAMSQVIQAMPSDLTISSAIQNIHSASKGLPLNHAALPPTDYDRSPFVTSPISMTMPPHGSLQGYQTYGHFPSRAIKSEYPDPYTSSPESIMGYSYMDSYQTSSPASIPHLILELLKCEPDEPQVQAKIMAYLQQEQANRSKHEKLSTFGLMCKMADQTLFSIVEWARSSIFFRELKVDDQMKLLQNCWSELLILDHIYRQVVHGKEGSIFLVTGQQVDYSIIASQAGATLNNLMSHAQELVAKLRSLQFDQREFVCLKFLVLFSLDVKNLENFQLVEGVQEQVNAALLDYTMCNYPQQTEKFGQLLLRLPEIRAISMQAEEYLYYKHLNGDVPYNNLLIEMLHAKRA
SRC3 inh – SRC3 coactivator transcriptional activity inhibitors, primary screen, cell-based, luminescence. Nuclear receptor coactivator 3 (Homo sapiens), Q9Y6Q9. HEK293 GAL4-SRC3 luciferase reporter. inhibition, % at 3.6 µM. 360,000 tested, 0.17% active. AID 588352, 2011;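 active means inhibition above a per-campaign cutoff, the mean of all compounds plus 3 SD, cut at about 60% in these data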;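 further: higher means less SRC3-driven luciferase light from the GAL4 reporter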
NR2F2 inh – NR2F2 transcriptional activity inhibitors, primary screen, cell-based, luciferase reporter, HEK293T, luminescence; COUP transcription factor 2 (Homo sapiens), P24468; HEK293T NGFI-A luciferase reporter; inhibition, % at 8.6 µM; 370,000 tested, 0.7% active; AID 686940, 2013;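 active means inhibition above a per-plate cutoff, mean inhibition of test wells between control levels plus 3 SD, cut at about 38% in these data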;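 further: cells cotransfected with COUP-TFII expression vector driving the NGFI-A reporter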
Numbers stand for hits; i = inactive; nt = no result given; ! = repeats disagree. Most compounds without a hit are left out; they make up all but 1.3% or so of the library.

SMILES	NCOA2 inhibitor	Gli-Sufu antag	NCOA1 inh	NR5A2 inv ag	SRC3 inh	NR2F2 inh
Cc1ccc(-c2c(C)nn3c(N4CCOCC4)cc(C)nc23)cc1	i	56	i	i	i	i
CCCCOCCCNC(=O)C[C@H]1C[C@@]2(C(=O)OCC)CCCC3=C2N(CCC3)C1=O	i	nt	nt	nt	nt	i
Cc1cccc(-c2nc(CN3CCCC(C(=O)NC4CCCC4)C3)c(C)o2)c1 (stereo not drawn)	i	i	i	i	i	i
C[n+]1c2cc(N)ccc2cc2ccc(N)cc21	i	i	i	73.6!	i	i
N#CC(c1ccc(Cl)cc1)c1ccc2c(C(F)(F)F)cc(C(F)(F)F)nc2n1 (stereo not drawn)	i	92	66	i	76	58
CN(C(=O)c1ccc(NC(=O)Cc2cccc(NC(=O)C3CCCN(C(=O)CCc4ccccc4)C3)c2)cc1)C1CCCC1 (stereo not drawn)	i	i	i	i	i	i
O=C(N/N=C/c1ccccn1)c1cc(-c2ccc(Cl)cc2)nc2ccccc12	i	89	i	i	i	i
COc1ccc(OC)c(Nc2c3ccccc3nc3ccccc23)c1	i	i	i	i	i	i
C(=N\NC1=Nc2cccc3cccc1c23)/c1ccccn1	i	70.0	i	i	i	i
O=C1CC/C=C\C[C@@H](CC(=O)N(CCO)Cc2ccccc2)C(=O)NC[C@@H](c2ccccc2)O1	i	i	i	i	i	i
Cc1ccccc1CS(=O)(=O)Cc1ccc(C(=O)Nc2cccc(Cl)c2F)o1	i	nt	nt	nt	nt	i
COc1ccccc1N(C)S(=O)(=O)c1ccc(C(=O)Nc2nnc(C)s2)cc1	i	i	i	i	i	i
C=CCN1C(=O)c2n[nH]c(COC)c2C1c1cccc(C(F)(F)F)c1 (stereo not drawn)	i	nt	nt	nt	nt	i
CCCNC(=O)c1cn(CC)c2cc(N3CCN(C(=O)c4ccco4)CC3)c(F)cc2c1=O	i	i	i	i	i	i
CC1=CC(=O)C=C(C)C1=NOS(=O)(=O)c1ccccc1	i	i	i	i	i	i
Cc1ccc(-c2nc(NC(=O)c3nn(C)cc3[N+](=O)[O-])sc2C)cc1	52.4	i	i	i	i	i
OC1(c2ccc(OC(F)F)cc2)CSC(=Nc2cccnc2)N1C1CC1 (stereo not drawn)	i	i	i	i	i	57
COc1ccccc1Cn1c(C)nc2ccccc21	i	i	i	i	i	i
O=C1Cn2nnc(-c3ccccc3)c2C2c3cc(Br)ccc3CCN12 (stereo not drawn)	i	nt	nt	nt	nt	i
Cc1[nH]c(=O)c(C(=O)/C=C/c2ccccc2F)c2c1CCCC2	60.6	i	61.7	i	86.7	i
COc1cccc(C(=O)N2CCC[C@@H]2C(=O)N2CCC[C@@H]2C(=O)NCc2ccccc2)c1	i	nt	nt	nt	nt	i
Cc1ccc2c(Cl)cc(Cl)c(O)c2n1	i	59.5	i	i	i	i
Cc1ccc2nc(NCC(=O)O)nc(-c3ccccc3)c2c1	i	i	i	i	i	i
CCOc1ccc(-n2c(C)c(C(C)=O)c3cc(O)ccc32)cc1	i	i	61.1	i	i	i
CN(Cc1cnc2nc(N)nc(N)c2n1)c1ccc(C(=O)NC(CCC(=O)O)C(=O)O)cc1 (stereo not drawn)	i	i	78	79	83	i
SMILES	NCOA2 inhibitor	Gli-Sufu antag	NCOA1 inh	NR5A2 inv ag	SRC3 inh	NR2F2 inh
O=S(=O)(c1ccc(N=C2NN=C(c3cc(F)ccc3F)CS2)cc1)N1CCOCC1	i	i	i	i	i	41
O=C1c2cccc3cc([N+](=O)[O-])cc(c23)C(=O)N1CCN1CCCC1	i	75	i	76	i	i
Clc1ccc(-c2csc3ncnc(NCCN4CCOCC4)c23)cc1	i	i	i	i	i	i
O=C(Nc1ccc([N+](=O)[O-])cc1Cl)c1cc(Cl)ccc1O	i	56	i	i	i	i
CCN(CC)c1ccc(/C=N/NC(=O)c2nnn(-c3nonc3N)c2C(C)C)c(O)c1	i	92	i	i	77	i
COc1ccc(CNc2nc3ccccc3n2CCN2CCCCC2)cc1	i	i	i	i	i	i
O=C(O)c1ccc(N/N=C/c2ccc3c(c2)OCO3)cc1	56	i	i	i	i	i
CN(Cc1cnc2nc(N)nc(N)c2n1)c1ccc(C(=O)NC(CCC(=O)O)C(=O)O)cc1C(F)(F)F (stereo not drawn)	i	i	67	i	73	i
CCOc1ccc(/C=C2\SC(=S)N(CCC(=O)O)C2=O)cc1	70.0	i	i	i	i	i
CCCCCCC[C@H](N)[C@H](O)C(=O)N(C)[C@@H](CCS(C)=O)C(=O)N[C@@H](Cc1ccc(O)cc1)C(=O)O (stereo partly drawn)	nt	nt	nt	nt	nt	i
O=C(N/N=C\c1c(O)ccc2ccccc12)c1ccc(S(=O)(=O)N2CCCCC2)cc1	i	85	i	i	i	i
O=C(Nc1nc2ccccc2[nH]1)c1ccc(F)cc1	i	i	i	i	i	i
CN(C)S(=O)(=O)c1ccc(-c2csc(N/N=C/c3ccco3)n2)cc1	i	i	i	i	73	i
Cc1cc(C)cc(NC(=O)/C=C/c2ccc([N+](=O)[O-])s2)c1	i	i	i	i	i	i
O=C1C(=C(I)I)c2ccccc2-c2ccccc21	86.3	i	i	i	i	i
CCCCOCC1CN(CCCC)S(=O)(=O)c2c(cccc2Sc2ccc(OC)c(OC)c2)O1 (stereo not drawn)	i	nt	nt	nt	nt	i
CCOc1ncccc1C(=O)N1CCN(c2cccc(C)c2C)CC1	i	i	i	i	i	i
CC1CCCN(CCCNC(=O)c2ccc3c(c2)N(Cc2ccc(F)cc2)C(=O)c2ccccc2S3=O)C1 (stereo not drawn)	i	66	i	i	i	i
CCOC(=O)N(C)[C@H]1C[C@H]2c3cc(-c4ccccc4C)ccc3CCN2C[C@H]1[C@H](C)O	i	nt	nt	nt	nt	61.1
C=C1C(O)[C@@H]2O[C@]3(CC[C@H](/C=C/C(C)[C@@H]4CC(C)=CC5(O[C@H](C[C@@](C)(O)CO)CCC5O)O4)O3)CC[C@H]2O[C@@H]1C(O)CC(C)[C@H]1OC2(CCCCO2)CCC1C (stereo partly drawn)	nt	63	nt	nt	nt	nt
CC(=O)NC(c1cccc([N+](=O)[O-])c1)c1ccc2cccnc2c1O (stereo not drawn)	i	nt	i	83	i	i
CC1CCN(Cc2c(C(=O)N/N=C/c3cc(Cl)ccc3O)nnn2-c2nonc2N)CC1	i	80.1	i	i	i	i
CSc1nnc(NC(=O)c2nc(S(=O)(=O)Cc3cccc(C)c3)ncc2Cl)s1	56	i	i	i	i	i
Cc1ccc(C(C)C)c(OCc2ccc(C(=O)N/N=C/c3cccc(O)c3O)cc2)c1	73	93	i	i	65	i
Cc1ccc(-c2cc(-c3nnc(SCC(=O)Nc4nccs4)n3N)[nH]n2)cc1	i	nt	nt	nt	nt	i
SMILES	NCOA2 inhibitor	Gli-Sufu antag	NCOA1 inh	NR5A2 inv ag	SRC3 inh	NR2F2 inh
CC(c1ccccc1)N1CC[C@H]2C=CC[C@@H](C(=O)Nc3cccc(Cl)c3)[C@H]2C1=O (stereo partly drawn)	nt	nt	nt	nt	nt	i
O=C(NC1CCCCC1)C(c1cccnc1)N(C(=O)CCl)c1ccc(F)cc1 (stereo not drawn)	i	i	i	i	69.2	i
CCOc1ccccc1NC(=O)c1cnc2n(c1=O)CCS2	i	i	i	i	i	i
Oc1c(CN2CCCCC2)cc(COCc2ccccc2)c2cccnc12	i	92.3	i	i	i	i
O=C(CCl)N(c1ccc(Cl)cc1)c1c[nH]c2ccccc12	i	88.3	i	i	i	i
CCOC(=O)C1=C(C(=O)OCC)C2N(Cc3ccc(C#N)cc3)c3ccccc3[C@@]23C[C@@H](C(=O)OC)N(S(=O)(=O)c2ccc(OC)cc2)C3=N1 (stereo partly drawn)	i	nt	nt	nt	nt	i
